Tb PFK inh: inhibitors of T. brucei phosphofructokinase | T. brucei PFK, ADP-Glo luminescence | Potency, µM (doses to about 57.5 µM), for the others: top-dose activity, negative = inhibition, hits mostly inhibitors | hit rate 0.17% among 330,000 | AID 485367;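 note: potency is the fitted concentration of half-maximal effect; 0% = uninhibited 1x PFK enzyme wells and -100% = no-enzyme wells; nearly all actives have a fitted effect of over 60% in size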
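ADP-Glo luminescence quantified ADP after 45 min at room temperature, with 1.25 nM T. brucei PFK, 0.1 mM ATP and 0.5 mM fructose-6-phosphate in pH 8.0 TEA buffer. qHTS titrations up to 57 µM; curves classified by quality.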
Pin1 inhibitor: blocks the human prolyl isomerase Pin1; Q13526; Pin1 FP peptide displacement, HiFluor488, 10 min; Potency, µM (top dose mostly 115 µM), without a hit: at the top dose activity, negative = inhibition, usual class: inhibitors; hit rate 0.009% among 390,000; AID 504891; active = well fitted inhibition curve with a large enough effect in the polarisation, with a control signal flat, not every such curve was filed as active; inconclusive = small, poorly fitted or top-dose-only effect, or effect the other way, or a change in a side signal; inactive = no such curve, though single readings can be large or run the other way; the % refers to the polarisation; note: potency is the fitted concentration of half-maximal effect
PI4K2A inh: blocks human PI4K2A kinase activity; Q9BTU6; purified PI4K2A, ADP-Glo luminescence, 1 h; stronger effect = lower value; activity change, negative = inhibition, % at 76.9 µM; hit rate 0.13% among 420,000; AID 1346378; in the data active = activity change below about -50%; inconclusive = mostly about -30% to -49%;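 note: -100% = wells without enzyme as full effect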
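ADP-Glo luminescence measured ADP generated by PI4K2A enzyme (4 ug/mL before mixing) with 1.2 mM PI substrate (pre-mix) and 300 microM ATP (pre-mix). Tris pH7.5 buffer with MgCl2, Triton X-100; 1 h reaction at ambient temperature.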
PI5P4Ka inh: PI5P4K alpha (human) kinase inhibition; P48426; PI5P4Kalpha enzyme, ADP-Glo luminescence, 60 min; stronger effect = lower value; max response, %; hit rate 1.2% among 330,000; AID 652105; active = max response of -50% or lower; inconclusive = between -30% and -50%; inactive = -30% or higher; note: value at the top dose of about 77 µM
Target sequence (P48426 whole entry, looked up): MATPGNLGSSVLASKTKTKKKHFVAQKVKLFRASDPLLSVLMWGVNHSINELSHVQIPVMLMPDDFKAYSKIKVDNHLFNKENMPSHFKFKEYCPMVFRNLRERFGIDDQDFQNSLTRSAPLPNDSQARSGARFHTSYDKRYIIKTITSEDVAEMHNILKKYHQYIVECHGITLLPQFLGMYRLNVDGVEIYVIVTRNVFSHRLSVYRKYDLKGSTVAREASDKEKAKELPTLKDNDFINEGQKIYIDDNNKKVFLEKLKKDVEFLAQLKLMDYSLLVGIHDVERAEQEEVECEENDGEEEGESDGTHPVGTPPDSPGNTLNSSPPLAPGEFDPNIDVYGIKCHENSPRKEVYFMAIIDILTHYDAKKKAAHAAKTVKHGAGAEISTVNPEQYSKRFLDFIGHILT
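Human PI5P4Kalpha with substrate in 0.038 M HEPES pH 7.4, 0.28 mM EGTA, 0.1% CHAPS, 5% DMSO; reaction started with 5 microM ATP (final), 60 min at room temperature. ADP formed read by ADP-Glo luminescence.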
PGK inhibitor: blocks T. brucei phosphoglycerate kinase | P07378 | PGK/GAPDH coupled, Kinase-Glo luminescence, 60 min | Potency, µM (doses to about 57.5 µM), for inactives: top-dose activity change, negative = inhibition, hits mostly inhibitors | hit rate 0.043% among 380,000; note: potency is the fitted concentration of half-maximal effect; nearly all actives have a fitted effect of over 60% in size
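Luminescent ATP detection (Kinase-Glo Plus) follows a 60-minute room-temperature incubation, with wells lacking PGK as controls. Buffer: 100 mM TEA (pH 7.6), 5 mM MgCl2, 0.01% Tween-20. Coupling enzyme GAPDH (100 nM final) supplies unstable 1,3-BPG in-well.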
ADP-Glo counter: counter-screen for PI5P4K inhibitors: ADP-Glo detection interference, no enzyme. ADP-Glo detection counter-screen, luciferase luminescence, no enzyme. shares compounds with PI5P4Ka inh. Potency, µM (doses to about 76.9 µM), inactives show top-dose activity change, negative = inhibition, usual class: inhibitors. 1,100 tested, under 10 active. AID 743285
An asterisk follows results filed as active; i = inactive; ? = inconclusive; . = no result shown. The full list was thinned out, with hits kept by preference. Unless noted, calls come from the whole dose curve; as a rule, active = well fitted curve in the direction sought with a large enough effect; inconclusive = small, poorly fitted or top-dose-only effect, or another doubt; inactive = no such curve, though single readings can be large; an effect the other way counts as inactive or inconclusive. Unless noted, % is set by controls: 0 for no effect and ±100 for the full control effect.

SMILES | Tb PFK inh | Pin1 inhibitor | PI4K2A inh | PI5P4Ka inh | PGK inhibitor | ADP-Glo counter
Cc1cc(NC(=O)CSc2ncnc3sc4c(c23)CCC(C)C4)no1 (stereo not given) | -1% | . | . | . | . | .
COCCCN1C(=O)[C@H](CC(=O)NCCC(C)C)[C@]2(C(=O)OC)CCCCC=C12 | . | . | 0 | . | . | .
O=C(Cn1cc(CNC(=O)c2ccccc2)nn1)Nc1cc(C(F)(F)F)ccc1Cl | . | -2% | . | . | . | .
CCN(CC)C(=O)c1cc(Cl)ccn1 | -6% | -17% | -1 | ? | -7% | -2%
CN(Cc1ccccc1F)C(=O)Cn1c(-c2cncs2)nc2ccccc21 | . | . | -4 | . | . | .
O=C(Nc1ccc(S(=O)(=O)Nc2nccs2)cc1)c1nn(-c2ccc(F)cc2)ccc1=O | -26% | ? | -23 | -70* | -23% | -1%
Cc1nnc(SCC(=O)N2N=C(c3ccc(Cl)cc3)CC2c2ccco2)[nH]c1=O (stereo not given) | -3% | 8% | -7 | -64* | -13% | 1%
CS(=O)(=O)c1sc2nc(-c3cccs3)cc(-c3ccccc3)c2c1N | -3% | 32% | -10 | -52* | i | -11%
CCNC(=O)CSc1nc2sccc2c(=O)n1-c1ccccc1 | -21% | -2% | 3 | ? | -1% | .
CCCNC(=O)C1(C)CCCN(C(=O)c2cc(C)nn2C(C)(C)C)C1 (stereo not given) | . | . | 4 | -71* | . | 2%
CC(=O)c1ccc(NC(=O)c2noc3c2CCC3)cc1 | -19% | ? | -5 | -58* | -22% | -3%
CO[C@@H]1[C@@H](O[C@@H]2O[C@H](C)[C@@H](O[C@H]3C[C@@](C)(O)[C@@H](O)[C@H](C)O3)[C@H](N(C)C)[C@H]2O)[C@@H](CC=O)C[C@@H](C)[C@@H](O[C@@H]2CC[C@H](N(C)C)[C@@H](C)O2)/C=C/C=C/C[C@@H](C)OC(=O)C[C@H]1OC(C)=O | . | . | -2 | . | . | .
COc1cccc2c1[C@H](/C=C/c1ccccc1)[C@@H]([C@H](O)CO)OC2 | . | . | -2 | . | . | .
C[C@H]1O[C@H](O[C@H]2[C@H](O)[C@@H](O)[C@@H](O[C@H]3[C@H](O)[C@@H](O)[C@H](O)O[C@@H]3CO)O[C@@H]2CO)[C@H](O)[C@@H](O)[C@@H]1N[C@H]1C=C(CO)[C@@H](O)[C@H](O)[C@H]1O | . | . | 2 | . | . | .
C=CCN1C(=O)[C@@H](CC(=O)NCc2ccc(OC)c(OC)c2)[C@]2(C(=O)OC)CCCCC=C12 | . | . | 3 | . | . | .
CCc1ccccc1-c1cc(C(C)=O)c2n(c1=O)CCC2 | . | . | -6 | . | . | .
CCOC(=O)[C@]12CCCCC/C=C\1N(CCc1ccc(Cl)cc1)C(=O)[C@H]2CC(=O)NCCCCc1ccccc1 | . | . | -5 | . | . | .
Cc1ccc(S(=O)(=O)N2O[C@@H](c3ccccc3)C[C@H]2CON2C(C)(C)CCCC2(C)C)cc1 | . | . | -3 | . | . | .
Nc1nc(SCC(=O)c2cc(F)ccc2F)n[nH]1 | -5% | -4% | 4 | -9 | -7% | .
CCC(=O)OC1(C)C(=O)C2=COC(c3ccc(OC)cc3)=CC2=C(Br)C1=O (stereo not given) | -4% | ? | ? | -72* | 20µM* | -6%
CC(=O)Nc1ccc(S(=O)(=O)N2CCCN(S(=O)(=O)c3ccc4c(c3)OCCO4)CC2)cc1 | . | 2% | . | . | . | .
O=C1CNC(=O)/C1=C/c1ccc(O)cc1 | 26% | 2% | -7 | . | -2% | .
COC(=O)CCC(=O)OC1(C)C(=O)C2=CN(Cc3ccc(OC)cc3)C(c3ccc(OC)cc3)=CC2=C(Br)C1=O (stereo not given) | . | ? | -9 | -13 | -3% | .
O=C(Nc1nnc(-c2ccncc2)o1)c1ccccc1 | 3% | 2% | -4 | -84* | -16% | -7%
CC(=O)c1cc2ccccc2s1 | . | . | -1 | . | . | .
Cc1ccc([N+](=O)[O-])cc1S(=O)(=O)Nc1ccc(C(=O)N2CCN(C(=O)c3ccco3)CC2)cc1 | 0% | 4% | -3 | -53* | -13% | 0%
CN(C)c1cccc(S(=O)(=O)N2CCN(S(=O)(=O)c3ccc4c(c3)OCCO4)CC2)c1 | . | -10% | . | . | . | .
CCN(CC)C(=O)CC(c1cc(OC)c(OC)c(OC)c1)c1c(OC)cc(OC)c2c(-c3ccccc3)cc(=O)oc12 (stereo not given) | -7% | ? | -5 | -56* | ? | 3%
COc1ccc(Nc2nc(N)c(C(=O)c3ccc(F)cc3)s2)cc1 | -17% | -3% | -2 | -54* | -7% | 1%
Cc1ccc(-c2cc(-c3nnc4sc(Cc5cccs5)nn34)[nH]n2)cc1 | . | . | -2 | . | . | .

Bioassay records: PubChem, National Center for Advancing Translational Sciences (NCATS)
